# Assay results published in PubChem BioAssay (NCI).
# This is part of a sample that, as a whole, favours compounds with a hit. Of some 79,000 tested, about 15% had one in any assay. Values without a mark were called inactive. Cut-off read from the data, not from the text of the source: active = growth inhibition above about 70%; inactive = the rest.
# Assay: NCI Yeast Anticancer Drug Screen. Data for the mlh1 rad18 strain (AID 175)
# Conditions: S. cerevisiae mlh1 rad18 strain growth inhibition; at 50.0 µM; active compounds read high
# In short: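 In this whole-cell yeast screen, a strain with altered DNA damage repair is challenged with compound, and its growth is measured against matched vehicle-treated controls.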
row,Structure (SMILES),growth inhibition
1,CCCCCCCN1C=CCC(S(=O)(=O)N2CCOCC2)=C1,-2%
2,COC(=O)C(C)(C)N=CN(C)C,3.55%
3,N#CCCOCC(OCCC#N)C(OCCC#N)C(OCCC#N)C(COCCC#N)OCCC#N (stereo not given),-13.2%
4,CC(C)CN(CC(=O)Nc1cccc(Cl)c1)CC(C)C,2.1%
5,CCCNC(=O)Oc1ccccc1C(N)=O,-5.75%
6,CC(=O)CC(=O)CCCCC(=O)O,4.8%
7,NC1=NC2(COC(c3ccccc3)(c3ccccc3)c3ccccc3)OC(COC(c3ccccc3)(c3ccccc3)c3ccccc3)C(O)C2O1 (stereo not given),13.4%
8,O=NNc1nc2ncccc2cc1-c1ccccc1Cl,-8.2%
9,CC(C)=CCC1=C(O)[C@@](O)(CC=C(C)C)C(=O)C(C(=O)CC(C)C)=C1O,29.6%
10,C/C(CC(C)C)=N/Nc1ccc([N+](=O)[O-])cc1[N+](=O)[O-],26.8%
11,CCOC(=O)NC(NC(=O)OCC)c1ccc(Cl)cc1Cl,7.8%
12,NC1=Nc2cc(Cl)ccc2Sc2nc3ccccc3n21,-2.8%
13,C=C1C(=O)O[C@H]2[C@H]1[C@H](OC(=O)/C(C)=C\C)CC(=C)[C@@H]1[C@H](O)[C@H]3O[C@@]3(C)[C@@]12O,-18%
14,Cc1cc(Br)c(I)c([N+](=O)[O-])c1,6.25%
15,N#C/C(=C\c1c(S(=O)(=O)O)sc2ccccc12)C(N)=O (tested in a mixture with another compound),21.8%
